Assay outcomes as filed in PubChem.
Vif imaging: HIV Vif self-association inhibitors, primary screen, imaging, HEK293T, single point | HEK293T cells, Vif self-association by quenched fluorescence, 24 h | inhibition, % at 7.49 µM | actives 0.35% (n = 340,000) | AID 602346, 2012; in the data active = inhibition above about 50%, passing the limit was not always enough
CFTR F508del cor: F508del CFTR correction, initial screen, CFBE line, single point; CFBE cells, YFP halide quenching; stimulated with forskolin plus potentiator P3; % fluorescence drop versus neutral controls; activity (quench increase), % at 7.58 µM; actives 0.36% (n = 350,000); AID 720511, 2013;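 active = mean added fluorescence quench of at least 8% versus neutral control, with both replicates also reaching 8%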;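 note: cells transiently co-express mutant CFTR-F508del with the halide-sensitive YFP; corrector assay measuring rescue of mutant channel to the surface after 24 h compound exposure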
FGF22 binding: binders of human FGF22 protein, primary screen, FGF22 synaptogenesis inhibitor project, biophysical, thermal shift, single point; recombinant FGF22 thermal shift, SYPRO orange fluorescence; percent of sucrose octasulfate shift, DMSO zero; activity (Tm shift, normalised), % at 9.99 µM; actives 1.5% (n = 340,000); AID 651658, 2012;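 active = mean Tm shift, scaled 0 neutral to 100 positive control, at about 1.3% or above, every replicate too, limit read from the data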
Target sequence (Q9HCT0 whole entry, looked up): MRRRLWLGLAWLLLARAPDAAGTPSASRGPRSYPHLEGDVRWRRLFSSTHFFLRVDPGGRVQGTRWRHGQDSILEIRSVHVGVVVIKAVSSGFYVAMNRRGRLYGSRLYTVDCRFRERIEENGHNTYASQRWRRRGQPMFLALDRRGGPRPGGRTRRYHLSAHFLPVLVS
The depositor's hits bear a star; . = no result shown. Most compounds without a hit are left out; they make up all but 1.7% or so of the library.

SMILES	Vif imaging	CFTR F508del cor	FGF22 binding
C[C@@H]1CN([C@H](C)CO)C(=O)c2cc(NC(=O)Nc3ccc4c(c3)OCO4)ccc2O[C@H]1CN(C)Cc1ccc(C(F)(F)F)cc1	.	-1.7	0.0
Cc1cc(C)c(OCC(=O)Nc2ccc3c(c2)OCO3)cc1C	67.5*	.	.
C[C@@H]1CN([C@@H](C)CO)C(=O)c2cccc(NC(=O)Nc3ccc(C(F)(F)F)cc3)c2O[C@@H]1CN(C)CC1CCCCC1	.	3.8	-0.7
C/C(=N\NC(=O)CCc1c[nH]c2ccccc12)c1ccc([N+](=O)[O-])cc1	-11.9	0.9	43.7*
O=C(CN1CCOCC1)N1CCCCN2[C@H](CO)[C@@H](c3ccc(-c4ccccc4F)cc3)[C@@H]2C1	.	-3.1	-0.1
COC(=O)C1=CN(c2ccc(OC)cc2)C(N)=C(C#N)C1c1ccccc1F (stereo not drawn)	.	-2.5	-0.3
Cn1nccc1C(=O)N/N=C/c1c(O)ccc2ccccc12	-20.0	11.2*	0.0
CNC[C@@H]1Oc2ccc(NC(=O)C3CCCCC3)cc2C(=O)N([C@H](C)CO)C[C@@H]1C	.	-1.0	-0.3
C[C@H](CO)N1C[C@H](C)[C@H](CN(C)C(=O)C2CCCCC2)Oc2cc(-c3ccccc3)ccc2S1(=O)=O	.	1.4	-0.1
C[C@@H]1CCCCO[C@H](CN(C)C)[C@@H](C)CN([C@H](C)CO)C(=O)c2cc(NC(=O)C3CCCCC3)ccc2O1	.	-1.1	-0.1
COc1ccc(NC(=O)Nc2ccc3c(c2)C(=O)N([C@@H](C)CO)C[C@H](C)[C@H](CN(C)S(=O)(=O)c2cn(C)cn2)OCCCC[C@@H](C)O3)cc1	.	-2.3	0.0
Cc1cc([N+](=O)[O-])nn1CCC(=O)Nc1nccs1	-4.0	-0.3	43.1*
COC(=O)CNC(c1ccccc1)c1cc(Br)ccc1NC(C)=O (stereo not drawn)	-3.7	2.9	43.1*
S=c1[nH]nc(C2COc3ccccc3O2)o1 (stereo not drawn)	3.8	.	.
COc1ccccc1N=C1SC(C(=O)Nc2cccc(Cl)c2Cl)C(N)=C1C(N)=O (stereo not drawn)	-7.6	9.5*	0.1
COc1ccc(-c2ccc(C#N)c(SCC(=O)NCc3ccco3)n2)cc1OC	-5.0	0.8	-0.1
O=C(NC1=NCCS1)c1ccc(Cl)c(Cl)c1	11.6	2.3	-0.3
Cc1ccccc1OS(=O)(=O)c1cn(C)c(=O)n(C)c1=O	6.7	-1.4	43.3*
CO[C@@H]1CN(C)C(=O)c2ccc(NC(=O)C3CCCCC3)cc2OC[C@H](C)N(Cc2cccnc2)C[C@@H]1C	.	-4.7	.
N#C/C(=C\c1ccc2c(c1)OCCO2)C(=O)Nc1nccs1	6.8	-2.6	-0.3
CC(C)CSc1n[nH]c(=S)s1	-3.0	-4.7	43.1*
CC(N=C1CC(C)(C)CC(=O)/C1=C(/O)CCCN1C(=O)c2ccccc2C1=O)C(=O)O (stereo not drawn)	9.0	-0.4	42.9*
CCCNC(=O)N(C)C[C@@H]1Oc2ncc(-c3cccc(C#N)c3)cc2C(=O)N([C@H](C)CO)C[C@H]1C	.	1.9	-0.3
CCOc1cc(NC(=S)NCC2CCCO2)c(OCC)cc1NC(=O)c1ccccc1 (stereo not drawn)	-1.5	.	.
O=C(COC(=O)Cn1nc(-c2ccccc2)oc1=O)Nc1ccc(F)cc1	10.8	2.2	0.2
SMILES	Vif imaging	CFTR F508del cor	FGF22 binding
NC(=O)c1nsc(C(=O)N(Cc2ccco2)C(C(=O)NCc2ccc(F)cc2)c2ccc(O)cc2)c1N (stereo not drawn)	-12.2	3.7	-0.2
CN(C)CCCNC(=O)C[C@H]1CC[C@@H]2[C@@H](COc3ccc(NC(=O)C4CCC4)cc3C(=O)N2C)O1	.	-2.6	0.1
O=C1C(=O)N(CC(=O)N2CCCC2)c2ccccc21	-4.2	1.0	43.0*
O=C(c1ccco1)N1N=C(c2ccc(Cl)cc2)CC1(O)C(F)(F)F (stereo not drawn)	1.0	2.2	43.0*
C[C@H](CO)N1C[C@H](C)[C@@H](CN(C)C(=O)Nc2cccc3ccccc23)Oc2ccc(NC(=O)Nc3ccccc3)cc2CC1=O	.	-0.9	-0.4
OC[C@H]1[C@H]2c3ccccc3NC[C@H]2N1Cc1ccccc1Cl	.	-0.1	0.2
CO[C@@H]1CN(C)C(=O)c2ccc(NS(=O)(=O)c3cccc(F)c3)cc2OC[C@@H](C)N(C(=O)Cc2cccnc2)C[C@@H]1C	.	-3.0	-0.2
O=C(c1cccc(S(=O)(=O)N2CCN(c3ccc(F)cc3)CC2)c1)N1CCCC(C(F)(F)F)C1 (stereo not drawn)	-16.2	10.0*	-0.2
CS(=O)(=O)Nc1ccc2c(c1)[C@H]1C[C@H](CC(=O)NCc3ccccn3)O[C@@H](CO)[C@H]1O2	.	1.4	0.0
